Screening data from PubChem.
VDR inh: inhibitors of human vitamin D receptor; P11473; VDR-SRC2-3 peptide fluorescence polarization, 2 h; Potency, µM, for the others: max response, negative = inhibition, actives largely listed as inhibitors; 0.93% of 400,000 active; AID 504847
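Fluorescence polarization assay measuring small-molecule disruption of VDR binding to the coregulator peptide SRC2-3. Compounds were pin-transferred (23 nl) into the reagent mix and incubated 2 h at room temperature before reading.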
KAT2A inh: GCN5L2 (KAT2A) acetyltransferase inhibition | AID 504327 | Q92830 | 0.21% of 390,000 active | GCN5L2 HAT assay, ThioGlo1 CoA-SH fluorescence | Potency, µM (titrated, usually from 58.9 µM), for the others: at the top dose activity change, negative = inhibition, actives largely listed as inhibitors
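ThioGlo1-coupled HAT assay: 20nM GCN5L2, 70uM acetyl-CoA, 75uM H3(1-25) peptide, pH 7.5. Fluorescence read at 340/540nm at start and after 20 min at room temperature.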
PLK1 PBD block: PLK1 (human) polo-box domain binding inhibition; 2.8% of 360,000 active; Plk1 PBD binding of FITC phosphopeptide, fluorescence polarization; AID 720504; Potency, µM, for inactives: max response, negative = inhibition, actives largely listed as inhibitors; further: series mostly up to about 57 µM; nearly all actives have a fitted effect of over 65% in size
Target sequence (P53350 whole entry, looked up, the tested form may be a part): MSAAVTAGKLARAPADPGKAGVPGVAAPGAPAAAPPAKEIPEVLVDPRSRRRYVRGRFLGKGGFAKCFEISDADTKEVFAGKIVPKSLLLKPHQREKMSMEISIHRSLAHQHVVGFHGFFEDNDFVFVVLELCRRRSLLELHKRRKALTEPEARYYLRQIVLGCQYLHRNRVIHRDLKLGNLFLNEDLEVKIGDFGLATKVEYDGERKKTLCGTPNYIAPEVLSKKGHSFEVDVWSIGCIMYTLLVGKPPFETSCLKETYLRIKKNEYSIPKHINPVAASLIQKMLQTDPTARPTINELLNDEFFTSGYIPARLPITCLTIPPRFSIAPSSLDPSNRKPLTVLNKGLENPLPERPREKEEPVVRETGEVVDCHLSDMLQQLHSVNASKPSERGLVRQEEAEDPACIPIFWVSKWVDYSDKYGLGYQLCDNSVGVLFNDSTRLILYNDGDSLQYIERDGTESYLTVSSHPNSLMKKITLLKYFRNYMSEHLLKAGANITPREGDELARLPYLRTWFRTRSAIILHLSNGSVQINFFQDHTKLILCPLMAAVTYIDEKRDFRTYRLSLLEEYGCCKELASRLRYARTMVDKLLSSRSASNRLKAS
ALOX12 inh: ALOX12 (human) lipoxygenase inhibition. P18054. purified 12hLO, xylenol orange hydroperoxide absorbance. Potency, µM (top dose mostly 108 µM), for inactives: at the highest dose activity change, negative = inhibition, most hits filed as inhibitors. 1.1% of 580,000 active. AID 1671190
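Hydroperoxide product was detected by ferrous iron/xylenol orange as the 573 to 405 nm absorbance ratio. Arachidonic acid at 40 uM (final) was turned over for 30 min at room temperature by 150 nM human 12hLO, pH 7.0 Hepes buffer, after 15 min compound preincubation.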
* = called active by the depositor; u = inconclusive; x = no result given; ! = repeats disagree; [ ] = remark or other dose. This is a sample that favours compounds with a hit; in the whole collection about 3% have one here. The call rests on the fitted dose curve; in most records, active means well fitted curve in the direction sought with a large enough effect; inconclusive means small, poorly fitted or top-dose-only effect, or another doubt; inactive means no such curve, though single readings can be large; an effect the other way counts as inactive or inconclusive. On the % scale 0 is the no-effect control and ±100 the full control effect; potency means the concentration at half of the fitted maximal effect.

SMILES	VDR inh	KAT2A inh	PLK1 PBD block	ALOX12 inh
CCc1cccc(NC(=S)N(CCC(C)C)C(C)c2cccs2)c1 (stereo not given)	x	x	x	40µM*
CC(=O)n1c(=O)c2ccccc2c(=O)n1-c1ccccc1	u	16%	13µM*	0%
Nc1ccccc1Oc1ncc(C(F)(F)F)cc1Cl	-7%	u	-3%	2%
COC(=O)c1ccccc1NC(=S)NC(=O)c1ccc2ccccc2c1	-26%	-6%	u	u
CCOc1ccc(-n2cc(C(=O)NC(C)C)c3cc(OC)c(OC)cc3c2=O)cc1	u	-11%	24µM*	0%
CC(=O)/C(=N\Nc1ccccc1Cl)Sc1nnc(-c2ccccc2)n1-c1ccccc1	-4%	5%	-1%	u
CC(=O)Nc1ccc(Oc2cc(NC(C)=O)cc([N+](=O)[O-])c2)cc1	u	-10%	7.5µM*	0%
S=C(N/N=C1/CC2CC=CC12)NC1CCCCC1 (stereo not given)	x	x	x	35µM*
CC(Sc1ccc(C(C)(C)C)cc1)C(=O)NC(C)(C)C (stereo not given)	x	x	x	3%
O=C(O)c1ccc(OCCCCCCOC2CCCCO2)cc1 (stereo not given)	u	1%	27µM*	0%
COc1cccc(NC(=O)CC2Nc3ccccc3NC2=O)c1 (stereo not given)	x	x	x	16µM*
N#Cc1c(-c2ccc(Cl)cc2)cc(-c2cccs2)nc1SCC(=O)O	u	-20%	17µM*	u
CCOc1cccc(CNc2ccc(O)cc2)c1OCc1ccccc1Cl	40µM*!	-8%	-6%	363%
COc1ccc(CNC(=O)C[C@@H]2C[C@H]3O[C@H](CNCc4ccccc4Cl)[C@@H](O)[C@H]3O2)cc1	x	x	x	-20%
CCOc1cc(/C=C\[N+](=O)[O-])ccc1OCC(=O)Nc1ccccc1C	4.5µM*	-2%	u	x
CC1=C(C(N)=O)C(c2ccncc2)n2nc(-c3ccccc3Cl)nc2N1 (stereo not given)	9%	1%	30µM*	167%
COC(=O)c1ccc(N2CCC(C)CC2)c(N)c1	u	-11%	21µM*	u
CCCc1cc(=O)c2c(O)ccc(OC)c2o1	0%	-4%	3%	25µM*
CCCC[C@@H](C=O)NC(=O)[C@H](CC(C)C)NC(=O)OCc1ccccc1	35µM*	-15%	x	u
Cc1ccc(-c2nc3ccccc3nc2-c2ccccc2)cc1	3%	-5%	-12%	0%
CC(Cc1cccs1)NC(=O)Nc1ccc(F)cc1 (stereo not given)	3%	-7%	-8%	-8%
Cc1c(/C=N/NC(=O)c2cccnc2)c2ccccn2c1C(=O)c1ccc(F)cc1	x	-2%	x	x
C=C(C)[C@@H]1CCC2(C(=O)O)CC[C@]3(C)[C@H](CC[C@@H]4[C@@]5(C)CCC(=O)C(C)(C)[C@@H]5CC[C@]43C)[C@@H]12 (stereo not given in full)	-17%	-4%	13µM*	11%
Clc1cc(CSc2ncnc3ccccc23)cc2c1OCCCO2	x	x	x	24%
CC(=O)Nc1cccc(C(=O)OCC(=O)c2ccc[nH]2)c1	x	x	x	10%
SMILES	VDR inh	KAT2A inh	PLK1 PBD block	ALOX12 inh
COc1cccc(C(=O)/C=C/Nc2ccc(S(=O)(=O)Nc3onc(C)c3C)cc2)c1	-13%	29%	0%	-19%
Cc1ccc(N(CC(=O)NCc2ccc3c(c2)OCO3)C(=O)CCC(=O)Nc2ccccn2)cc1	-9%	-4%	-11%	-14%
CC(C)(C)C(=O)NCCCC(=O)NCc1ccccc1	x	x	x	-30%
CN(C)C(=S)NCc1ccccc1	u	-13%	2.7µM*	-13%
COc1ccc2cc(C(=O)N(C)C3CCS(=O)(=O)C3)[nH]c2c1 (stereo not given)	x	x	x	-6%
Cn1c(C(=O)NC2CCCC2)cc2c(=O)n(C)c3ccccc3c21	u	-5%	30µM*	9%[57.4 µM]
CCOC(=O)c1c(C)[nH]c(C(=O)Cn2cnc3ccccc3c2=O)c1C	x	x	x	-17%
O=C(Nc1ccc2nc(N3CCN(C4CCCCC4)CC3)cc(C(=O)O)c2c1)c1ccc(Cl)cc1	x	x	x	13µM*
COC(=O)c1ccc(CN(C)Cc2cccs2)cc1	x	x	x	12%
COc1cccc(/C=N/n2c(-c3n[nH]c4c3CCC4)n[nH]c2=S)c1O	-5%	-9%	u	40µM*
Cc1ccc(Cl)c(OCc2n[nH]c(=S)n2C)c1	x	x	x	32µM*
CCOC(=O)C1CCCN(C(=O)CSc2ccc(Br)cc2)C1 (stereo not given)	u	-13%	24µM*	x
N#CC1=C(N)Oc2n[nH]c(-c3cccs3)c2C1c1ccoc1 (stereo not given)	-24%	-1%	3.8µM*	0%
CC(=O)N1CCN(c2ccc(NC(=O)c3ccccc3Cl)cc2)CC1	-13%	-17%	21µM*	u
CC(=O)N1N=C(c2ccc(C)cc2)CC1c1ccco1 (stereo not given)	-13%	-1%	-5%	-4%
Cn1c(N)c(C(=O)CCl)c(=O)n(Cc2ccccc2)c1=O	11%	-5%	17µM*	1%
CCC(CO)[n+]1c(C)cc(/C=C2\Sc3ccccc3N2Cc2ccccc2)cc1C (stereo not given)	-2%	-2%	7%	50µM*
O=C(Nc1ccc(F)cc1F)c1ccc2c(Cl)c3c(nc2c1)CCCC3	x	x	x	0%
COc1cccc(-c2cc(C(F)(F)F)c(C#N)c(=O)[nH]2)c1	71µM*	0%	24µM*	2%
Cc1nc(N2CCCCC2)n(CC(=O)Nc2cccc(F)c2)c(=O)c1C	x	x	x	-17%
O=S(=O)(c1ccccc1C(F)(F)F)N1CC(c2nc(Cc3ccccc3)no2)C1	x	x	x	26%
Cc1[nH]n(-c2ccc(Cl)cc2)c(=O)c1C(=O)c1ccccc1	25%	-4%	-16%	u
COCC1CN(C)CC12CCN(Cc1ccsc1)CC2 (stereo not given)	x	x	x	57%
Cc1ccc(C)c(C(=O)COC(=O)c2cc(=O)c3ccccc3o2)c1	x	x	x	-16%
COc1cc(OC)cc(C(=O)NCc2nc(-c3ccccc3)no2)c1	1%	0%	-6%	u
SMILES	VDR inh	KAT2A inh	PLK1 PBD block	ALOX12 inh
CC(C)(C)OC(=O)N1CC=C2C(C#N)=C(N)C(C#N)(C#N)C(c3cccs3)C2C1 (stereo not given)	35µM*	11%	-17%	-18%
Cc1ccc(-n2c(=S)[nH]c3sc4c(c3c2=O)CCC4)cc1	6%	0%	24µM*	u
CC(C)(C)C(=O)CSc1nnc(COc2ccccc2Cl)n1C1CC1	x	x	x	52%
O=c1[nH]c(Nc2ccccc2)nc2nccc(-c3ccco3)c12	x	x	x	35µM*
O=C(CSc1nnnn1-c1ccccc1)NC(=O)Cc1ccccc1	-8%	4%	5%	-24%
Fc1ccccc1/C=N/N1CCN(Cc2ccccc2Cl)CC1	-8%	3%	-6%	13µM*
Cc1cc(C)c2c(=O)n(CC(=O)NCCCN3CCN(c4ccccc4F)CC3)sc2n1	16µM*	u	2.1µM*	x
c1ccc(Cn2c(-c3ccco3)nc3nc4ccccc4nc32)cc1	18%	-8%	-20%	u
O=C(N/N=C\c1ccc(Br)o1)C1COc2ccccc2O1 (stereo not given)	-8%	4%	17µM*	-17%
Cc1c(Cl)cccc1N1CC(c2nc3ccccc3n2C(C)C)CC1=O (stereo not given)	x	x	x	-16%
